Laboratory results as given in PubChem BioAssay.
Calls of active or inactive are those of the source.

What was measured:
[1] = test system: XIP peptide (Xip251-270) binding; experiment: XIP fragment 251-270 binding compounds – biochemical, small-molecule microarray, fluorescence 635/667 nm, 0.1 µg/mL protein, primary screen (AID 1182); settings: fluorescent protein binding, 635 nm, higher = more signal, called active from +8 up or from −8 down
XIP peptide (Xip251-270) = experiment: compounds binding XIP fragment 251-270 – biochemical, small-molecule microarray, fluorescence 635/667 nm, 0.5 µg/mL protein, primary screen (AID 1183); settings: fluorescence 635 nm, higher = more signal
[2] = blood-stage malaria parasite viability loss – strain 3D7, DAPI fluorescence, 100 nL, primary screen (AID 1184);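 note: parasites grown inside human red blood cells in medium with human serum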; settings: P. falciparum 3D7 growth, 3 d, higher = more signal
[3] = molecular target: Homeobox protein Hox-A13 (Mus musculus) (UniProt Q62424); experiment: disruptors of Hoxa13 oligonucleotide interaction – biochemical, fluorescence polarization, labeled oligonucleotide, primary screen (AID 1185); settings: Hoxa13:DNA binding, 15 min, higher = more signal, called active from +8 up or from −8 down
Chain of Homeobox protein Hox-A13 (Mus musculus) (Q62424 whole entry, looked up): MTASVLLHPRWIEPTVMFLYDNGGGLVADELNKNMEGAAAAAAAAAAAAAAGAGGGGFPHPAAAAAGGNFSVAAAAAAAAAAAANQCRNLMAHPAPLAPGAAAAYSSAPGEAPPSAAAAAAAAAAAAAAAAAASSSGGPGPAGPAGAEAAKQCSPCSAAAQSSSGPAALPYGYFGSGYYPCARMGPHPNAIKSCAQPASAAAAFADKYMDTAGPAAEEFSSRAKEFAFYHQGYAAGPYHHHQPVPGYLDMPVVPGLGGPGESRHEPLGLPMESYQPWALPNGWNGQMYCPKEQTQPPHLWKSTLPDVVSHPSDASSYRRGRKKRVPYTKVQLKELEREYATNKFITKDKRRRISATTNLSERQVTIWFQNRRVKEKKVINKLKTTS

Row | Structure (SMILES) | composite z-score [1] | composite z-score (XIP peptide (Xip251-270)) | z-score [2] | z-score [3]
1 | CO[C@@H]1C=CCC(=O)N[C@@H](C)C(=O)OC[C@@H](OC)[C@H](C)C=CCC(=O)OC[C@H]1C | 0.551 (inactive) | 0.744 | -0.523 | -0.0745 (inactive)
2 | COC(=O)[C@@H]1CC[C@H](C)[C@@H](c2ccc(C)cc2)N1C(=O)c1ccc(C=NO[C@@H](C)c2cc(-c3c(C)cc(C)cc3C)no2)cc1 | -0.274 (inactive) | 0.511 | -0.225 | 0.492 (inactive)
3 | COC(=O)[C@H](C)NC(=O)CCC1CC(OC(=O)NCCc2ccc(F)cc2)CC2(CCCC(COC(=O)NCCOc3ccccc3)O2)O1 (some centres undefined) | 2.99 (inactive) | 0.536 | -1.84 | -1.1 (inactive)
4 | CCOC(=O)[C@H](Cc1ccccc1)NC(=O)CCC1CC(OC(=O)NCCc2ccc(F)cc2)CC2(CCCC(COC(=O)NCc3cccc(C(F)(F)F)c3)O2)O1 (some centres undefined) | 0.966 (inactive) | 0.463 | -1.9 | -3.11 (inactive)
5 | C[C@@H]1CC[C@@H](C(=O)O)N[C@H]1c1cccc(N2CCOCC2)c1 | -0.315 (inactive) | -0.135 | 0.818 | 0.167 (inactive)
6 | CC(=O)OC[C@H]1O[C@H](CC=NO[C@@H](C)c2cc(-c3c(C)cc(C)cc3C)no2)C=C[C@@H]1OC(C)=O | 0.205 (inactive) | -0.445 | -0.863 | -5.88 (inactive)
7 | CCO[C@H](c1cc(OC)cc([N+](=O)[O-])c1OC)[C@H](C)[C@@H](OC)[C@H](C)C=CCC(=O)OC | 0.72 (inactive) | 0.0025 | -0.119 | -0.256 (inactive)
8 | CCN1C(=O)[C@H]2[C@H]3[C@H](O)[C@H](O)CC(=NOCC(C)C)[C@H]3CC[C@H]2C1=O | -0.583 (inactive) | -0.122 | 1.82 | 0.204 (inactive)
9 | CC(CCN1CCCCc2nc(C)c(C)cc21)=NO[C@H](C)c1cn([C@@H]2COC[C@H]2O)nn1 | 0.641 (inactive) | 0.382 | 0.255 | -1.36 (inactive)
10 | O=C1[C@H]2[C@H]3[C@H](O)[C@H](O)CC(=NOC[C@@H](O)COCc4ccco4)[C@@H]3CC[C@H]2C(=O)N1C1CCCCC1 | 0.288 (inactive) | 0.306 | 1.7 | -4.42 (inactive)
11 | CC(=O)OC[C@H]1O[C@H](C#CCCc2ccccc2)C=C[C@@H]1OC(C)=O | 0.22 (inactive) | 0.758 | 0.972 | -4.7 (inactive)
12 | CC(C)[C@@H](OCc1ccccc1)[C@H](C)CON=C1[C@H]2CCn3c(=O)n(-c4ccccc4)c(=O)n3[C@H]2[C@H](O)[C@@H]2O[C@H]12 | -0.874 (inactive) | 0.199 | -2 | -5.16 (inactive)
13 | OC[C@H]1O[C@H](C#Cc2ccccc2)C=C[C@@H]1O | 0.0849 (inactive) | -0.105 | 0.223 | -2.53 (inactive)
14 | COC(=O)CC=C1c2ccccc2[C@H](OC)[C@H]1C | -1.14 (inactive) | -0.302 | 0.406 | 0.281 (inactive)
15 | CCN1C(=O)[C@H]2[C@H]3[C@H](O)[C@H](O)CC(=NOC[C@@H](O)COCc4ccco4)[C@H]3CC[C@H]2C1=O | 0.386 (inactive) | 0.505 | -0.0786 | 0.366 (inactive)
16 | O=C1[C@H]2[C@H]3[C@H](O)[C@H](O)CC(=NOCc4ccccc4)[C@H]3CC[C@H]2C(=O)N1C1CCCCC1 | 0.288 (inactive) | 0.714 | -0.369 | 0.449 (inactive)
17 | COCC#Cc1ccc([C@@H]2N[C@H](C(=O)O)CC[C@H]2C)cc1 | -0.238 (inactive) | -0.52 | 0.383 | -1.46 (inactive)
18 | CCN1C(=O)[C@H]2[C@H]3[C@H](O)[C@H](O)CC(=NO[C@@H]4O[C@H](COC(C)=O)[C@@H](OC(C)=O)[C@H](OC(C)=O)[C@H]4OC(C)=O)[C@@H]3CC[C@H]2C1=O | 0.369 (inactive) | -0.191 | 1.87 | -1.75 (inactive)
19 | CCOC(=O)[C@H](CC(C)C)NC(=O)CCC1CC(OC(=O)NCc2ccc3c(c2)OCO3)CC2(CCCC(COC(=O)NCCC(C)C)O2)O1 (some centres undefined) | 0.554 (inactive) | 0.842 | -0.278 | -1.7 (inactive)
20 | C[C@H]1C=CCC(=O)OC[C@H](C)C(=O)N2CCC[C@H]2C(=O)OC1 | 0.23 (inactive) | 0.476 | 0.878 | -0.266 (inactive)
21 | CCOC(=O)[C@H](Cc1ccccc1)NC(=O)CCC1CC(OC(=O)NCc2ccc3c(c2)OCO3)CC2(CCCC(COC(=O)NCCc3ccc(Cl)cc3)O2)O1 (some centres undefined) | 0.0608 (inactive) | 0.563 | -1.78 | -1.76 (inactive)
